Shown are actives, neighbours in structure and some others; about 12% of the full set was active somewhere.
NS1 function inh – inhibitors of influenza NS1 protein function; hit rate 0.4% among 270,000; Potency, µM (highest dose often 46.1 µM), for the others: top-dose activity, positive = more growth; further: potency means the concentration at half of the fitted maximal effect; actives are rising curves; nearly all actives have a fitted effect of over 50% in size
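Compounds were scored for reversing the slow growth caused by influenza A NS1 in S. cerevisiae, measured by optical density at 600 nm. Assay medium contained 2% galactose at pH 6.0; NS1-free yeast of the same strain were the positive control.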
SARS PLP yeast – blocks SARS-CoV papain-like protease in a yeast assay; S. cerevisiae expressing SARS-CoV PLpro, growth rescue; Potency, µM (titrated, usually from 32.9 µM), for the others: top-dose activity, positive = growth rescue, most hits filed as activators; hit rate 0.19% among 330,000; AID 485353; further: potency means the concentration at half of the fitted maximal effect; 0% is about no effect; nearly all actives have a fitted effect of over 55% in size
Shiga toxin inh – Shiga toxin inhibition | Vero cells, Shiga toxin protein synthesis inhibition reporter | inhibition, % at 38.7 µM | hit rate 9.2% among 290,000; in the data active means inhibition mostly above about 28%, no sharp cut-off; inactive means mostly below about 43%; further: 0% is about no effect
CHX counter – counter-screen for Shiga toxin inhibitors: cycloheximide protein synthesis inhibition | cell reporter, cycloheximide protein synthesis inhibition counterscreen | max response, % | hit rate 12% among 300,000 | AID 2314; in the data active means max response mostly above about 13%, no sharp cut-off; inactive means mostly below about 14%; further: read at 38.3 µM for the half of the compounds with a filed dose; 0% is about no effect
The depositor's hits bear a star. Unless noted, the call rests on the fitted dose curve.

What do the screens show for `Cc1ccc(OC(=O)COc2ccccc2C)c(-n2nc3ccccc3n2)c1`?
NS1 function inh: 3.5%; SARS PLP yeast: 13.7%; Shiga toxin inh: 69.4*; CHX counter: 42.7*

Results for CCOC(=O)c1sc(NC(=S)NC(=O)CC(C)C)cc1C ?
NS1 function inh: 1.1%; SARS PLP yeast: 1.9%; Shiga toxin inh: 48.9*; CHX counter: 42.8*

Results for Cc1cccc(-c2nnc(NC(=O)c3ccco3)s2)c1 ?
NS1 function inh: -23.9%; SARS PLP yeast: -5.1%; Shiga toxin inh: 21.9; CHX counter: 20.6*

How did COc1ccc(OCc2cc(C(=O)O)c(C)o2)cc1 do in these assays?
NS1 function inh: -2.4%; SARS PLP yeast: 1.0%; Shiga toxin inh: 26.4; CHX counter: 33.0*

How did Cc1nc(Cl)c(Cl)n1CCOc1ccccc1 do in these assays?
NS1 function inh: 0.7%; SARS PLP yeast: -2.0%; Shiga toxin inh: -0.7; CHX counter: 6.2

Results for Cc1ccc2nc(C)cc(Nc3ccc4c(c3)OCCO4)c2c1 ?
NS1 function inh: -7.5%; SARS PLP yeast: 6.3%; Shiga toxin inh: 37.5*; CHX counter: 60.2*

Results for CN(C)c1c2ccccc2nc2c(F)c(F)c(F)c(F)c12 ?
SARS PLP yeast: -13.9%; Shiga toxin inh: 57.0; CHX counter: 33.4*

What do the screens show for `CCCCCN1CC(=O)N2C(C)c3[nH]c4ccccc4c3C[C@H]2C1=O` (some centres not stated)?
NS1 function inh: -2.1%; SARS PLP yeast: -2.4%; Shiga toxin inh: -4.0; CHX counter: -3.1

How did O=C(CN1CCCCCCC1)NC(=O)NC1CCCCC1 do in these assays?
NS1 function inh: -3.6%; SARS PLP yeast: -1.5%; Shiga toxin inh: 51.4; CHX counter: 23.2

Results for Cc1nc2ccc([N+](=O)[O-])cc2nc1C ?
SARS PLP yeast: 0.2%; Shiga toxin inh: -15.9; CHX counter: 12.0

What do the screens show for `N#Cc1c(-c2ccc(F)cc2)ccnc1N1CCOCC1`?
NS1 function inh: -4.5%; SARS PLP yeast: -1.4%; Shiga toxin inh: 26.5; CHX counter: 18.5*

What do the screens show for `COc1cccc(C(=O)Nc2ccc(C3CC3(Cl)Cl)cc2)c1` (configuration not stated)?
NS1 function inh: -1.2%; SARS PLP yeast: -0.4%; Shiga toxin inh: 84.7*; CHX counter: 28.2*

How did COCCOC(=O)c1c(NC(=O)COC(=O)Cc2cccc(OC)c2)sc(C(N)=O)c1C do in these assays?
NS1 function inh: -6.6%; SARS PLP yeast: 0.4%; Shiga toxin inh: -10.5; CHX counter: -1.8

Results for C=C1C(c2ccc(C)cc2)=CCc2cc(C)cc(C)c21 ?
Shiga toxin inh: 52.5*; CHX counter: 38.9*

What do the screens show for `CN1CCN(c2ccccc2NC(=O)COc2ccc(Cl)cc2)CC1`?
NS1 function inh: -0.1%; SARS PLP yeast: 27.5%; Shiga toxin inh: -13.9; CHX counter: -5.4

What do the screens show for `COc1ccc(NC(=S)N(C(C)C)C2CCN(C(C)C)CC2)cc1Cl`?
NS1 function inh: -2.2%; SARS PLP yeast: -1.6%; Shiga toxin inh: -2.0; CHX counter: 7.1

How did COc1ccc(NC2=NCC(C)S2)cc1 (configuration not stated) do in these assays?
NS1 function inh: 1.2%; SARS PLP yeast: -0.7%; Shiga toxin inh: 17.8; CHX counter: 17.3*

What do the screens show for `CCOC(=O)C1CCCN(C(=O)c2ccc3c(c2)N(C)C(=O)/C(=C/c2ccccc2Cl)S3)C1` (configuration not stated)?
NS1 function inh: -4.0%; SARS PLP yeast: -6.0%; Shiga toxin inh: -1.9; CHX counter: -1.8

What do the screens show for `C=C1C(=O)[C@]23[C@H](O)[C@H]1CC[C@H]2[C@@]12COC3(O)[C@H](O)[C@@H]1C(C)(C)CC[C@@H]2O`?
Shiga toxin inh: -14.6; CHX counter: -5.4

What do the screens show for `COC(=O)C1C(=O)C=C(Nc2ccc(F)cc2)CC1c1ccc(OC)cc1` (configuration not stated)?
NS1 function inh: -3.7%; SARS PLP yeast: -20.5%; Shiga toxin inh: 39.8; CHX counter: 24.9*

Results for COc1ccc(NC(=O)c2ccc(OCc3c(C)noc3C)c(OC)c2)cn1 ?
SARS PLP yeast: -0.8%; Shiga toxin inh: -12.8; CHX counter: -2.4

Results for Cc1cc2ncn(C(=O)c3ccc(F)cc3)c2cc1C ?
NS1 function inh: 3.8%; SARS PLP yeast: -5.8%; Shiga toxin inh: 1.5; CHX counter: -1.5

How did Cc1cccc(-n2ncc3c(NCc4ccccc4)ncnc32)c1 do in these assays?
NS1 function inh: -21.3%; SARS PLP yeast: -21.6%; Shiga toxin inh: active; CHX counter: 28.6*

Results for Cc1ccc(S(=O)(=O)N2CCCC2CNC(=O)C(=O)NCCN2CCOCC2)cc1 (configuration not stated) ?
SARS PLP yeast: 2.7%

How did CN(C)S(=O)(=O)c1ccc(C(=O)NCCSc2ccc(Br)cc2)cc1 do in these assays?
NS1 function inh: 9.2%; SARS PLP yeast: 1.8%; Shiga toxin inh: 15.8; CHX counter: -5.0

What do the screens show for `COc1ccc2cc(C(=O)N(C)CC(=O)Nc3ccccc3Br)ccc2c1`?
SARS PLP yeast: -2.1%

Screening results (PubChem BioAssay)
